Hits are enriched below; roughly 2.8% of the tested compounds scored in any of these assays.
KKLEB cytotox: reduces viability of KKLEB cystic fibrosis airway cells. KKLEB CF airway cells viability, ATPlite luminescence, overnight; hits give low values; cells stimulated with P. aeruginosa culture filtrate. activity change (cytotoxicity), % at 5 µM. 360,000 tested, 0.36% active;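 active means corrected activity change at or below -50% at 5 µM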
CF NFkB block: blocks PAF-induced NF-kB reporter in cystic fibrosis cells; KKLEB NF-kB-GFP reporter, GFP fluorescence overnight; inhibition, % at 5 µM; 360,000 tested, 0.86% active; AID 588850;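 active means at least 50% inhibition at 5 µM, scaled per plate between neutral and stimulator controls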;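 further: PAF is a Pseudomonas aeruginosa culture filtrate used as stimulus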
TRPM1 prom inh: reduces MITF-dependent TRPM1 promoter luciferase signal; SK-MEL-5 TRPM1 promoter luciferase, 24 h; inhibition, % at 12.5 µM; 330,000 tested, 0.83% active;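 active means mean inhibition across replicates of 60% or more, whatever share of single replicates reaches that level; inconclusive means some that reach 60%, reason not given; inactive means mean inhibition across replicates below 60%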
HIF-2a block: blocks HIF-2a reporter activity | 786-0 RCC cells HIF-2a reporter, luciferase luminescence, overnight | inhibition, % at 18.8 µM | 360,000 tested, 0.72% active | AID 624352;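 active means inhibition of the luminescence signal of 40% or more relative to plate controls, in a single-dose primary screen at 18.75 µM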
Shn3 inh set2: inhibitors of Schnurri-3 3'UTR reporter in osteoblasts. Clone20 osteoblast Shn3 3'UTR firefly luciferase, 24 h. inhibition, % at 12.5 µM. 360,000 tested, 0.52% active;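 active means mean inhibition of at least 75% with every replicate also reaching 75%; inconclusive means mean inhibition at least 75% but some replicate below; inactive means mean inhibition below 75%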
Peg3 prom inh: reduces Peg3 promoter-driven luciferase expression in HeLa; inhibition, % at 20 µM; AID 588405; HeLa PEG-Prom luciferase reporter, luminescence, overnight; 360,000 tested, 1.7% active;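 active means inhibition of at least 50% at 20 µM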
Large screens that a line does not name were inactive.

NS(=O)(=O)c1ccc(N2CCN(C(=O)c3ccco3)CC2)nc1	Peg3 prom inh 51.1
O=C(O)c1cccc(N/N=C/c2cccc3ccccc23)c1	TRPM1 prom inh 81
CCN(CCNC(=O)c1ccc(C#N)cc1)c1cccc(C)c1	none
O=C(O)c1sccc1Oc1ccc(NS(=O)(=O)c2ccccc2)cc1	none
CC1CCC/C(=C\c2ccc(O)cc2)C1=O (stereo not drawn)	none
O=c1cc(-c2ccncc2)oc2c1ccc1ccccc12	Peg3 prom inh 79.5
COc1ccc(NC(=O)O[C@@H](C)[C@@H]2CN3CCc4c([nH]c5ccc(-c6ccc(OC)cc6)cc45)[C@@H]3C[C@@H]2N(C)C(=O)Nc2ccc(OC)cc2)cc1	none (no result: TRPM1 prom inh)
COc1cc2c(cc1N/C=C(\C#N)c1nc(-c3ccccc3)cs1)oc1ccccc12	Peg3 prom inh 61
Cc1cccc(Cn2nnc3c2C(=O)c2ccccc2C3=O)c1	CF NFkB block 62
CCCCC(=O)NC(c1ccccc1Cl)c1c(O)ccc2ccccc12 (stereo not drawn)	none
O=C1OC2(c3ccccc31)c1ccccc1-c1ccccc12	none
CCCC/C=C1\CCc2c([nH]c3ccccc23)C1=O	none
COc1ccc(-c2cn(CCO)c(-c3ccncc3)n2)cc1	none
COc1cc(C2C3=C(Nc4ncnn42)c2ccccc2CC3)cc(OC)c1OC (stereo not drawn)	KKLEB cytotox -52, TRPM1 prom inh inconclusive
CCOC(=O)[C@H]1[C@H]2COc3ccccc3[C@@H]2N2C(=O)CNC(=O)[C@@]12C	none
Cn1cnc([N+](=O)[O-])c1S(=O)(=O)Nc1ccccc1	none
COc1cccc(Nc2nc(C(C)N)cs2)n1 (stereo not drawn)	none (no result: TRPM1 prom inh)
O=[N+]([O-])c1ccc(O)c(/C=N/Nc2nc3ccccc3[nH]2)c1	none
Cc1ccc(C)c(OCC(O)CN2CCN(CCN3C(=O)c4cccc5cccc(c45)C3=O)CC2)c1 (stereo not drawn)	Peg3 prom inh 89
Cc1ccc(S(=O)(=O)N2[C@H](c3cccc(Cl)c3)CC(=O)[C@@H]3CN(S(=O)(=O)c4ccccc4C)[C@H](c4ccc(Cl)cc4)C[C@@H]32)cc1	Shn3 inh set2 89.3 (no result: TRPM1 prom inh)
CCS(=O)(=O)c1ccc2oc(SCC(=O)NC(C)C3CC4CCC3C4)nc2c1 (stereo not drawn)	none
Cc1csc(Nc2nc(N)c(C(=O)Nc3cc(Cl)ccc3F)o2)n1	none
Cc1ccc(C2(C)NC(=O)N(CC(=O)N3CCN(C(=O)c4cccs4)CC3)C2=O)cc1 (stereo not drawn)	none
CCN(CC)CCNc1ncnc2c1sc1nc(N3CCOCC3)c3c(c12)CC(C)(C)SC3	Peg3 prom inh 103.6
O=C(Nc1cccc(Br)c1)c1ccc(CSc2ccccc2)cc1	none
CCCN1C(=O)c2ccc(C(=O)Nc3ccccc3C(=O)O)cc2C1=O	none
CCOC(=O)c1ccc2ncc(C(=O)OCC)c(Nc3ccc(N4CCOCC4)cc3)c2c1	CF NFkB block 65, Peg3 prom inh 88
COc1ccc(C(CCN2CCCCC2)c2c(OC)cc(OC)c3c(-c4ccccc4)cc(=O)oc23)cc1 (stereo not drawn)	Peg3 prom inh 96.5
Cc1cnc(NC(=O)c2sc3ccccc3c2Cl)s1	KKLEB cytotox -53.5
CCCc1nnc(NC(=O)CS(=O)(=O)c2ccc(C)cc2)s1	none
c1ccc(COc2ncnc3c2ncn3CCCN2CCN(Cc3cccc4ccccc34)CC2)cc1	Peg3 prom inh 101 (no result: TRPM1 prom inh)
COc1cc(C#Cc2c(-c3cncn3C)n(C)c3ccc(-c4ccc(OC)nc4)cc23)cc(OC)c1	Shn3 inh set2 94
C=CCNC(=O)c1oc2ccc(S(=O)(=O)N3CCC4(CC3)OCCO4)cc2c1C	none
CC(Sc1nc2ccccc2c(=O)n1C)C(=O)N(C)C1CCCCC1 (stereo not drawn)	Shn3 inh set2 88
Cc1ccc(S(=O)(=O)CCC(=O)c2cccc([N+](=O)[O-])c2)cc1	Peg3 prom inh 110
CC(C)CC(N)c1csc(NC(=O)C(c2ccccc2)c2ccccc2)n1 (stereo not drawn)	Peg3 prom inh 95.0 (no result: TRPM1 prom inh)
